Results on twelve compounds are retold here after PubChem BioAssay (Tox21).

Where “and” joins values, the source holds several entries; their conditions need not be identical. Identical values can stand only once. Unmarked numbers belong to inactive results. Records with an inconclusive call do not appear. More than one record can exist for a structure, and the calls need not agree. Calls of active or inactive are those of the source. Unless noted, the call rests on the fitted dose curve; in most records, active means well fitted curve in the direction sought with a large enough effect in the repeat runs; inconclusive means weak or mixed curves; inactive means no such curve, though single readings can be large; an effect the other way counts as inactive or inconclusive.

Test [1] is described as follows: qHTS assay to identify small molecule phospholipidosis (PLD) inducers (AID 1259344; active means well fitted curve in the direction sought with a large enough effect; an effect the other way counts as inactive or inconclusive). The gist of the method: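 Quantitative HTS in HepG2: compound plus LipidTOX Red dye for 24 h, paraformaldehyde fixation with Hoechst 33342, widefield high-content imaging; amiodarone as positive and DMSO as negative control.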
A short description of test [2]: qHTS assay to identify small molecule HDAC inhibitors (AID 1259364).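 Further: wild-type HCT-116 cells with endogenous class I/II HDAC activity; top concentration of the series differs between compounds; nearly all actives have a fitted effect of over 45% in size.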 The method in brief:
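Read-out: luminescence of HDAC-Glo I/II reagent, 30 min RT, reflecting class I/II deacetylase activity in whole HCT-116 cells pre-exposed 2 h to DMSO-dissolved compounds.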
For orientation: In qHTS, concentration-response curves come from the screen itself.

Test [3] in a line: qHTS assay to identify small molecule HDAC inhibitors - cell viability counter screen (AID 1259365). Further: series mostly up to about 92 µM; nearly all actives have a fitted effect of over 50% in size. The gist of the method:
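Measured quantity is CellTiter-Glo luminescence from wild-type HCT-116 cells after compound incubation of 2hr at 37C, 5% CO2; reagent developed 30min at room temperature.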

Test [4] is described as follows: qHTS assay to identify small molecule agonists of the sonic hedgehog signaling (Shh) pathway - cell viability counter screen (AID 1259366). Further: nearly all actives have a fitted effect of over 50% in size. The method in brief: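 In quantitative high-throughput format, 3T3 Gli1-Luc cells were exposed to compounds for 24hr and multiplexed for viability using CellTiter-Fluor, incubated 1hr at 37C before the fluorescence read.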
Test [5] is described as follows: qHTS assay to identify small molecule antagonists of the sonic hedgehog signaling (Shh) pathway - cell viability counter screen (AID 1259367). Further: nearly all actives have a fitted effect of over 55% in size. The gist of the method: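 Seed 3T3 Gli1-Luc cells at 2,000 per well; incubate 4 hr; add compound in DMSO, then conditioned medium; incubate at 37C with 5% CO2; add CellTiter-Fluor after 23 hr; read fluorescence 1 hr later.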

Test [6] is described as follows: qHTS assay to identify small molecule agonists of the sonic hedgehog signaling (Shh) pathway (AID 1259368; calls by dose curve;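 further: NIH/3T3-derived 3T3Gli1-Luc cells carrying a stable Gli1-driven firefly luciferase reporter; series mostly up to about 92 µM; nearly all actives have a fitted effect of over 15% in size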). The method in brief:
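A Gli1 transcriptional response element controlled firefly luciferase in 3T3Gli1-Luc cells. Compounds and a positive control were added 4 hr after plating, and cells were incubated a further 24 hr at 37 C before luminescence detection.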

Test [7] in a line: qHTS assay to identify small molecule antagonists of the sonic hedgehog signaling (Shh) pathway (AID 1259369; calls by dose curve; further: nearly all actives have a fitted effect of over 45% in size). The gist of the method: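 For antagonist detection, the reporter line received test compounds together with conditioned medium, incubated 24hr at 37 C, 5% CO2, then luminescence was recorded following 30min room-temperature luciferase reagent incubation.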
A short description of test [8]: qHTS assay to identify small molecule agonists of the androgen receptor (AR) signaling pathway in the presence of an antagonist - cell viability counter screen (AID 1259379).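 Further: MDA-kb2 human breast cancer cells carrying an MMTV luciferase reporter; series mostly up to about 92 µM; nearly all actives have a fitted effect of over 25% in size.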 The method in brief:
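Seed MDA-kb2 at 3,000 cells/well; incubate 5 hr, 37C, 0% CO2. Add nilutamide to 3.0uM final, then pin compounds at 15 concentrations. Incubate 16 hr. Add CellTiter-Fluor at 15 hr, read fluorescence after 1 hr.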

A short description of test [9]: qHTS assay to identify small molecule agonists of the estrogen receptor beta (ER-beta) signaling pathway - cell viability counter screen (AID 1259380). Further: nearly all actives have a fitted effect of over 30% in size. Further: potency means the concentration at half of the fitted maximal effect. The method in brief: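 CellTiter-Glo read, 30 min RT, same wells as bla assay; cells ER-beta-UAS-bla HEK293T; 16 hr compound, 37C; medium 2% charcoal-stripped FBS.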
Test [10] is described as follows: qHTS assay to identify small molecule antagonists of the estrogen receptor beta (ER-beta) signaling pathway - cell viability counter screen (AID 1259382). Further: nearly all actives have a fitted effect of over 55% in size. Further: potency means the concentration at half of the fitted maximal effect. The method in brief:
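In this multiplexed counter screen, cells were seeded at 2,000 per well in medium with 2% charcoal-stripped FBS and incubated 6 hr before compound and 1nM final E2 were added. Sixteen hours later, ATP-based luminescence reported viability.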

The target in test [11] is Estrogen receptor (Homo sapiens) (UniProt P03372). Nature of the test: qHTS assay to identify small molecule agonists of the estrogen receptor alpha (ER-alpha) signaling pathway in the presence of an antagonist (AID 1259383; calls by dose curve; further: top concentration of the series differs between compounds; nearly all actives have a fitted effect of over 15% in size). The gist of the method: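 Stably transfected VM7Luc4E2 reporter cells, kept 5 days in charcoal-stripped serum, received ICI-182,780 at 10.0nM final before compound addition. Following 22hr incubation at 37C and 5% CO2, luciferase signal was read by luminescence.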
Chain of Estrogen receptor (Homo sapiens) (P03372 whole entry, looked up): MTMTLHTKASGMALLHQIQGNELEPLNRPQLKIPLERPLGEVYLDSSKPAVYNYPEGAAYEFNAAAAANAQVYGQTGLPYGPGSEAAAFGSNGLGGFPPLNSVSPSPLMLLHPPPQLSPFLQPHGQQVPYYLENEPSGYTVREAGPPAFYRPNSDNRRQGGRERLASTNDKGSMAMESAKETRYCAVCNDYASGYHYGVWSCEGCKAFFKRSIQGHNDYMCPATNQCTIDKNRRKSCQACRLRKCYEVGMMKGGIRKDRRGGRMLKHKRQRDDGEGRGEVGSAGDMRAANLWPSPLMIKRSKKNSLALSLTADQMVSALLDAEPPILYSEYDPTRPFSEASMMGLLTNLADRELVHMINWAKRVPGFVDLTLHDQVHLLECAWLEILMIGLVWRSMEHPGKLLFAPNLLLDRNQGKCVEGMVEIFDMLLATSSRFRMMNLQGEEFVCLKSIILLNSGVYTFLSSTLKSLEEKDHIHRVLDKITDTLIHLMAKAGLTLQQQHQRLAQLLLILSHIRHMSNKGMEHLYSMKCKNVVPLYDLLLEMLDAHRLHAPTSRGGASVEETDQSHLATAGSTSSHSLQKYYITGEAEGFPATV

The nature of test [12]: qHTS assay to identify small molecule agonists or antagonists of the thyroid stimulating hormone receptor (TSHR) signaling pathway - wild type cell line counter screen (AID 1259384; calls by dose curve). The gist of the method: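 Wild-type Hek293 cells, 800/well, 18 h at 37C, then compound with Ro20-1724 for 30 min RT. cAMP by HTRF (cAMP-d2/anti-cAMP cryptate), 1 h RT, fluorescence read. 15 concentrations, triplicates.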

Test [13] deals with Thyrotropin receptor (Homo sapiens) (UniProt P16473). Nature of the test: qHTS assay to identify small molecule antagonists of the thyroid stimulating hormone receptor (TSHR) signaling pathway (AID 1259385; calls by dose curve; further: nearly all actives have a fitted effect of over 20% in size). The method in brief:
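TSHR-HEK293 cells (800/well) plated 18 h, then compounds with Ro20-1724 and TSH at 1.5 ng/mL final, 30 min at room temperature. cAMP quantified by HTRF (cAMP-d2/anti-cAMP-cryptate, 1 h); 15 concentrations in triplicate.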

Test [14] in a line: qHTS assay to identify small molecule agonists of the estrogen receptor alpha (ER-alpha) signaling pathway in the presence of an antagonist - cell viability counter screen (AID 1259386).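 Further: series mostly up to about 92 µM; cells exposed to compounds for 22 h at 37 °C before the viability read; nearly all actives have a fitted effect of over 30% in size.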 The gist of the method:
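Viability counter screen using VM7Luc4E2 (full-length ER-alpha, four ERE-luciferase). The cells were treated with compounds alongside ICI-182,780 10.0nM for 22hr, and live-cell protease fluorescence was quantified with CellTiter-Fluor.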

Test [15] addresses Progesterone receptor (Homo sapiens) (UniProt P06401). Nature of the test: qHTS assay to identify small molecule agonists of the progesterone receptor (PR) signaling pathway (AID 1346784; calls by dose curve; further: nearly all actives have a fitted effect of over 30% in size; further: potency means the concentration at half of the fitted maximal effect). The method in brief: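 Reporter assay, GripTite PR-UAS-bla HEK 293T cells: 16 hr exposure to DMSO-dissolved compounds at 37C, 5% CO2, in steroid-depleted (2% charcoal-stripped FBS) medium; beta-lactamase measured by FRET fluorescence.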

Test [16] has the same target. Nature of the test: qHTS assay to identify small molecule antagonists of the progesterone receptor (PR) signaling pathway (AID 1346795; active means well fitted inhibition curve with a large enough effect in the signal ratio in the repeat runs, not every such curve was filed as active; the % refers to the signal ratio). The method in brief:
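Stimulus R5020 at 1 nM final; cells HEK293T PR-UAS-bla; medium with 2% charcoal-stripped FBS; compound exposure 16 hr at 37C, 5% CO2; detection by FRET beta-lactamase substrate, 2 hr, room temperature.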

The target of test [17] is Estrogen receptor beta (Homo sapiens) (UniProt Q92731). Description: qHTS assay to identify small molecule agonists of the estrogen receptor beta (ER-beta) signaling pathway (AID 1259377; active means well fitted activation curve with a large enough effect in the signal ratio in the repeat runs, not every such curve was filed as active; the % refers to the signal ratio). The gist of the method: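 Reporter cells (HEK293T, ER-beta-UAS-bla) receive compounds or DMSO after a 6 hr pre-incubation. They then incubate 16 hr at 37C/5% CO2, and fluorescence from LiveBLAzer B/G substrate is measured after 2 hours at room temperature.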
Chain of Estrogen receptor beta (Homo sapiens) (Q92731 whole entry, looked up): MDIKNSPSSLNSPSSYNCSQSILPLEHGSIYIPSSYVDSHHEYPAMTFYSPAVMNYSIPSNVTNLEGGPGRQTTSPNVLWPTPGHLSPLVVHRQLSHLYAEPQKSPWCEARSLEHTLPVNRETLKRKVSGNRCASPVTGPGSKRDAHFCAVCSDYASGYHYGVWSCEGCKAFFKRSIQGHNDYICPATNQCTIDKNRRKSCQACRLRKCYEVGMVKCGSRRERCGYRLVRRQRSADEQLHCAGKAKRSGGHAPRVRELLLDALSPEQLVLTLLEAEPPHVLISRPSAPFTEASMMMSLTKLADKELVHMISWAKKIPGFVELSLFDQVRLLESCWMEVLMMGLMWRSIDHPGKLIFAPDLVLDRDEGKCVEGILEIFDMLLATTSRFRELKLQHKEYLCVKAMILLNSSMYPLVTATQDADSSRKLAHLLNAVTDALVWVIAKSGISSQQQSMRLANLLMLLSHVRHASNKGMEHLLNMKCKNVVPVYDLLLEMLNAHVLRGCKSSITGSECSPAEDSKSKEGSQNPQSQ

For test [18] the target is unchanged. Description: qHTS assay to identify small molecule antagonists of the estrogen receptor beta (ER-beta) signaling pathway (AID 1259378; active means well fitted inhibition curve with a large enough effect in the signal ratio in the repeat runs, not every such curve was filed as active; the % refers to the signal ratio). The gist of the method:
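ER-beta-UAS-bla HEK293T cells in 2% charcoal-stripped FBS medium treated with compound plus 1nM final 17-beta-estradiol for 16 hr at 37C. Beta-lactamase reporter read by FRET substrate fluorescence after 2 hours at room temperature.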
On the % scale 0 is the no-effect control and ±100 the full control effect.

Chain of Progesterone receptor (Homo sapiens) (P06401 whole entry, looked up): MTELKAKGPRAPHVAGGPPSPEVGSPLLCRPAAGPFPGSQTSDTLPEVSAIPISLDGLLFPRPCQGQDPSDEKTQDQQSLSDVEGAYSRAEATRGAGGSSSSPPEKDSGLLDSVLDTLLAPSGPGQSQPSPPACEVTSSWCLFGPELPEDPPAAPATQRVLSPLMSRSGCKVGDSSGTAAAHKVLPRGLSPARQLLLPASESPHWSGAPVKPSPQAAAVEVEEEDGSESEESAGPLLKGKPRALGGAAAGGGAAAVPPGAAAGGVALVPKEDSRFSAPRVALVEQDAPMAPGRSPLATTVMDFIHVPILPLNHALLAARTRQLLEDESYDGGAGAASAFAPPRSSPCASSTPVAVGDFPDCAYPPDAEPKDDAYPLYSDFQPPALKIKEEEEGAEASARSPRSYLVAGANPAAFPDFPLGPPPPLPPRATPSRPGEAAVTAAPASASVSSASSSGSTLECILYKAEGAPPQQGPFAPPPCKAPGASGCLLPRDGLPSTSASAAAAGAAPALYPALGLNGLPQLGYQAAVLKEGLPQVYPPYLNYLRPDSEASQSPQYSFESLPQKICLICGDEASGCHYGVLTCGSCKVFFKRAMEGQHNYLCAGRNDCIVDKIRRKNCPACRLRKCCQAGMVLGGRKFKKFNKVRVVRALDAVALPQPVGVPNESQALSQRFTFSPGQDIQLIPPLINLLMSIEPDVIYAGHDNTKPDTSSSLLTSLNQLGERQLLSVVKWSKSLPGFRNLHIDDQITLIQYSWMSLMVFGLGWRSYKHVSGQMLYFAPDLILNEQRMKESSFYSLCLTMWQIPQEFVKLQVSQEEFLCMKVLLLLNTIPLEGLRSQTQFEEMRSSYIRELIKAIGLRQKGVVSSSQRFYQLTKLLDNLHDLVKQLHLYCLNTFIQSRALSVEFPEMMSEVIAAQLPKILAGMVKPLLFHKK
Chain of Thyrotropin receptor (Homo sapiens) (P16473 whole entry, looked up): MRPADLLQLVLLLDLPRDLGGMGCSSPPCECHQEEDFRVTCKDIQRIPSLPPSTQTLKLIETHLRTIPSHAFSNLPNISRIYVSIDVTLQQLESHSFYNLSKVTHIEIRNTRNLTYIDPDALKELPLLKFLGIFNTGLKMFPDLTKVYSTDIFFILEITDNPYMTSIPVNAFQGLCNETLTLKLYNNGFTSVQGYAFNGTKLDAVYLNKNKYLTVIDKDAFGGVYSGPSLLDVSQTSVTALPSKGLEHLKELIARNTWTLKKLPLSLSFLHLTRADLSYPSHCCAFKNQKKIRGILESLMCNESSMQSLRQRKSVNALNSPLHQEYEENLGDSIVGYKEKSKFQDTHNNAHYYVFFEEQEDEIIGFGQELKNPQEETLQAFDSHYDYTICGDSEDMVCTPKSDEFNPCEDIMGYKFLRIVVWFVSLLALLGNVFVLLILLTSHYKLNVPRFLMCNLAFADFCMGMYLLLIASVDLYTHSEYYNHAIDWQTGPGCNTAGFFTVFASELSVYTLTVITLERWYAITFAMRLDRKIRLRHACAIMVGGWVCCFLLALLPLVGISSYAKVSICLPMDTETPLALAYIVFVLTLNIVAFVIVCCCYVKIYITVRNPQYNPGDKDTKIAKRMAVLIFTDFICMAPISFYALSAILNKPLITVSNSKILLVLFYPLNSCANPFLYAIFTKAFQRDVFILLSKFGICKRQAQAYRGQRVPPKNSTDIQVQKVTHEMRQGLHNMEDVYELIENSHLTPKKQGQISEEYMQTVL

Turning to `CCOC(=O)NNc1nncc2ccccc12`, the PLD induction in test [1] was -1.23% [at 7.66 µM]. Further, the Potency result in test [2], in test [4], in [5], in test [7], in test [8] and in [9] was “inactive” each time. For the same compound, the Potency result in test [10], in [11], in test [13], in test [14], in [15] and in test [16] was “inactive” each time. Besides, the compound was classed as inactive in test [3], in [6] and in test [12].
In the case of `CCCCCC1=CCCC1=O`, the Potency entry in [2], in test [4], in test [5], in test [7], in test [17] and in test [18] was “inactive” throughout. For the same compound, the Potency entry in test [8], in test [9], in test [10], in test [11], in test [14] and in [15] was “inactive” each time. Also, the compound was called inactive in [3], in [6] and in [12].
In the case of `OCCOCCN1CCN(C2=Nc3ccccc3Sc3ccccc32)CC1`, the compound was classed as inactive in [1], in test [3], in test [6] and in test [12]. The Potency result in test [2], in test [4], in [7], in [17], in test [18] and in test [8] was “inactive” each time. The Potency result in [10], in [13], in test [14], in [15] and in test [16] was “inactive” throughout. In test [9], the Potency was 13.3 µM (active).
Consider `CCCCCCCC(=O)OC`, for which the Potency entry in test [2], in [4], in test [5], in test [7], in test [17] and in test [18] was “inactive” in each case. In addition, the Potency result in test [8], in test [9], in [10], in [11], in [13] and in test [14] was “inactive” each time. Besides, the Potency entry in [15] and in [16] was “inactive” each time. Besides, the call in [3], in test [6] and in [12] was inactive.
For `COc1ccc(NC(C)=O)cc1N`, the Potency entry in [2], in test [4], in test [5], in test [7], in test [17] and in [18] was “inactive” each time. The Potency result in test [8], in test [9], in [10], in [11], in [14] and in test [15] was “inactive” each time. The compound was classed as inactive in test [3], in [6] and in [12].
`CC(C)c1ccc(S(=O)(=O)O)cc1`: the Potency result in test [2], in test [4], in test [5], in test [7], in [17] and in test [18] was “inactive” in each case. Moreover, the Potency result in [8], in test [9], in test [10], in test [11], in [14] and in test [15] was “inactive” in each case. Besides, the Potency entry in test [16] is “inactive”. The compound was called inactive in test [3], in test [6] and in [12].
Take `CC[C@H](C)C(=O)O[C@H]1C[C@@H](C)C=C2C=C[C@H](C)[C@H](CC[C@@H]3C[C@@H](O)CC(=O)O3)[C@H]21`: the call in test [1], in test [3], in [6] and in test [12] was inactive. Moreover, the Potency result in test [2], in test [4], in [5], in test [17], in [8] and in [11] was “inactive” in each case. Also, the Potency entry in test [14], in [15] and in test [16] was “inactive” each time. Further, the Potency in [9] was 34.9 µM (active) and 30.5 µM (active) and 15 µM (active); in [10], 39.1 µM (active) and 26.6 µM (active).
`O=C(O)[C@H](O)[C@@H](O)[C@H](O)[C@H](O)CO`: the outcome in [1], in [3] and in test [6] was inactive. Also, the Potency entry in test [2], in test [4], in test [5], in test [7], in [8] and in test [9] was “inactive” each time. In addition, the Potency result in test [10], in test [14] and in [16] was “inactive” in each case. In addition, the Potency in test [15] is 2.43 µM (active). For the same compound, the activation in [15] is -0.268% [at 3.27 µM].
On to `CCCCCC(N)=O`, for which the compound was called inactive in test [1], in [3], in [6] and in test [12]. The Potency entry in [2], in test [4], in [5], in [7], in test [17] and in [8] was “inactive” each time. In addition, the Potency entry in test [9], in [10], in test [14], in [15] and in test [16] was “inactive” each time.
As for `O=c1[nH]nnc2ccccc12`, the Potency result in [2], in test [4], in [5], in test [7], in [17] and in test [18] was “inactive” each time. Moreover, the Potency entry in test [8], in [9], in test [10], in test [14] and in [15] was “inactive” in each case. For the same compound, the compound was called inactive in test [3], in test [6] and in test [12].
Consider `CN(C)CCOCCN(C)C`, for which the Potency entry in [2], in test [4], in [5], in test [7], in [17] and in test [8] was “inactive” in each case. The Potency entry in [9], in [10], in [13], in test [14], in test [15] and in [16] was “inactive” in each case. Also, the compound was classed as inactive in [3], in test [6] and in [12].
Take `Nc1ccccc1[N+](=O)[O-]`: the Potency result in test [2], in test [4], in test [5], in test [7], in [17] and in [18] was “inactive” each time. Further, the Potency entry in test [8], in [9], in test [10], in test [14] and in test [15] was “inactive” each time. For the same compound, the outcome in [3], in [6] and in [12] was inactive.
